Results reported in PubChem BioAssay AID1159580 (chemical genetic matrix, 2015).
Out of some 5,500 compounds screened, about 2,000 (36%) were called active. Another 18% or so got no clear call; they are omitted. No stated cut-off is given here; in the data, active means normalized growth mostly below about 0.91 (no sharp cut-off); inconclusive means no clear call, values can overlap the other calls; inactive means mostly above about 0.92. The list shows a part of the results.

Test: chemical genetic growth profiling, strain panel (AID 1159580);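 further: tested at 20 µM; growth read once vehicle control cultures reached saturation at 30 °C; 1 = growth at the plate median or of vehicle wells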
Conditions: growth OD

Measured: normalized growth

Oc1c(Cl)cc(Cl)c2cccnc12
active: S. cerevisiae deletion strains, locus YJR066W, strain TOR1, stronger effect = lower value -0.00116 | S. cerevisiae deletion strains, locus YJR075W, strain HOC1, stronger effect = lower value 0.0672 | S. cerevisiae deletion strains, locus YKL009W, strain mrt4, stronger effect = lower value 0.092 | S. cerevisiae deletion strains, locus YKL068W, stronger effect = lower value 0.0598 | S. cerevisiae deletion strains, locus YKL085W, strain MDH1 (second series), stronger effect = lower value 0.057 | S. cerevisiae deletion strains, locus YKL085W, strain MDH1, stronger effect = lower value 0.057 | S. cerevisiae deletion strains, locus YKL160W, strain elf1, stronger effect = lower value 0.067 | S. cerevisiae deletion strains, locus YKL190W, strain CNB1, stronger effect = lower value 0.0458 | S. cerevisiae deletion strains, locus YKR001C, strain vps1, stronger effect = lower value 0.0676 | S. cerevisiae deletion strains, locus YKR026C, strain gcn3, stronger effect = lower value 0.0676 | S. cerevisiae deletion strains, locus YKR091W, strain srl3, stronger effect = lower value 0.0658 | S. cerevisiae deletion strains, locus YLL001W, strain dnm1, stronger effect = lower value 0.0628 | S. cerevisiae deletion strains, locus YLL026W, stronger effect = lower value 0.0652 | S. cerevisiae deletion strains, locus YLL041C, strain sdh2, stronger effect = lower value 0.0595 | S. cerevisiae deletion strains, locus YLR027C, strain aat2, stronger effect = lower value 0.0596 | S. cerevisiae deletion strains, locus YLR039C, strain RIC1, stronger effect = lower value 0.0746 | S. cerevisiae deletion strains, locus YLR058C, strain SHM2, stronger effect = lower value 0.0468 | S. cerevisiae deletion strains, locus YLR102C, strain apc9, stronger effect = lower value 0.0634 | S. cerevisiae deletion strains, locus YLR113W, strain HOG1, stronger effect = lower value 0.152 | S. cerevisiae deletion strains, locus YLR221C, strain rsa3, stronger effect = lower value 0.0659 | S. cerevisiae deletion strains, locus YLR258W, strain gsy2, stronger effect = lower value 0.0626 | S. cerevisiae deletion strains, locus YLR262C, strain YPT6 (second series), stronger effect = lower value 0.0862 | S. cerevisiae deletion strains, locus YLR262C, strain YPT6, stronger effect = lower value 0.0908 | S. cerevisiae deletion strains, locus YLR268W, strain sec22, stronger effect = lower value 0.0715 | S. cerevisiae deletion strains, locus YLR320W, strain mms22, stronger effect = lower value 0.0895 | S. cerevisiae deletion strains, locus YLR330W, strain CHS5, stronger effect = lower value 0.0519 | S. cerevisiae deletion strains, locus YLR342W, strain FKS1 (second series), stronger effect = lower value 0.0706 | S. cerevisiae deletion strains, locus YLR342W, strain FKS1, stronger effect = lower value 0.068 | S. cerevisiae deletion strains, locus YLR357W, strain rsc2, stronger effect = lower value 0.116 | S. cerevisiae deletion strains, locus YLR370C, strain arc18, stronger effect = lower value 0.0682 | S. cerevisiae deletion strains, locus YLR371W, strain rom2, stronger effect = lower value 0.0693 | S. cerevisiae deletion strains, locus YLR384C, strain iki3, stronger effect = lower value 0.0654 | S. cerevisiae deletion strains, locus YLR418C, strain cdc73, stronger effect = lower value 0.106 | S. cerevisiae deletion strains, locus YML016C, strain PPZ1, stronger effect = lower value 0.0467 | S. cerevisiae deletion strains, locus YML032C, strain rad52, stronger effect = lower value 0.0695 | S. cerevisiae deletion strains, locus YML120C, strain ndi1, stronger effect = lower value 0.0608 | S. cerevisiae deletion strains, locus YML124C, strain tub3, stronger effect = lower value 0.0633 | S. cerevisiae deletion strains, locus YMR058W, strain fet3, stronger effect = lower value 0.0638 | S. cerevisiae deletion strains, locus YMR078C, strain ctf18, stronger effect = lower value 0.0725 | S. cerevisiae deletion strains, locus YMR125W, strain sto1, stronger effect = lower value 0.0693 | S. cerevisiae deletion strains, locus YMR129W, stronger effect = lower value 0.0704 | S. cerevisiae deletion strains, locus YMR205C, strain PFK2, stronger effect = lower value 0.087 | S. cerevisiae deletion strains, locus YMR223W, strain ubp8, stronger effect = lower value 0.0733 | S. cerevisiae deletion strains, locus YMR231W, strain pep5, stronger effect = lower value 0.0731 | S. cerevisiae deletion strains, locus YMR263W, strain SAP30, stronger effect = lower value 0.057 | S. cerevisiae deletion strains, locus YMR307W, strain GAS1, stronger effect = lower value 0.101 | S. cerevisiae deletion strains, locus YNL067W, strain RPL9B, stronger effect = lower value 0.0516 | S. cerevisiae deletion strains, locus YNL071W, strain lat1, stronger effect = lower value 0.0698 | S. cerevisiae deletion strains, locus YNL128W, strain TEP1, stronger effect = lower value 0.0643 | S. cerevisiae deletion strains, locus YNL153C, strain GIM3, stronger effect = lower value 0.0512 | S. cerevisiae deletion strains, locus YNL183C, strain NPR1, stronger effect = lower value -0.00339 | S. cerevisiae deletion strains, locus YNL209W, strain ssb2, stronger effect = lower value 0.0648 | S. cerevisiae deletion strains, locus YNL233W, strain BNI4, stronger effect = lower value 0.0545 | S. cerevisiae deletion strains, locus YNL248C, strain rpa49, stronger effect = lower value 0.0607 | S. cerevisiae deletion strains, locus YNL250W, strain rad50, stronger effect = lower value 0.0707 | S. cerevisiae deletion strains, locus YNL271C, strain bni1, stronger effect = lower value 0.0672 | S. cerevisiae deletion strains, locus YNL298W, strain CLA4, stronger effect = lower value 0.0667 | S. cerevisiae deletion strains, locus YNL307C, strain MCK1, stronger effect = lower value 0.0744 | S. cerevisiae deletion strains, locus YNL322C, strain KRE1 (second series), stronger effect = lower value 0.0728 | S. cerevisiae deletion strains, locus YNL322C, strain KRE1, stronger effect = lower value 0.0468 | S. cerevisiae deletion strains, locus YNR049C, strain mso1, stronger effect = lower value 0.0631 | S. cerevisiae deletion strains, locus YNR052C, strain pop2, stronger effect = lower value 0.0629 | S. cerevisiae deletion strains, locus YOL006C, strain TOP1, stronger effect = lower value 0.108 | S. cerevisiae deletion strains, locus YOL147C, strain pex11, stronger effect = lower value 0.0586 | S. cerevisiae deletion strains, locus YOR001W, strain rrp6, stronger effect = lower value 0.072 | S. cerevisiae deletion strains, locus YOR061W, strain CKA2, stronger effect = lower value 0.045 | S. cerevisiae deletion strains, locus YOR069W, strain VPS5, stronger effect = lower value 0.046 | S. cerevisiae deletion strains, locus YOR070C, strain gyp1, stronger effect = lower value 0.0611 | S. cerevisiae deletion strains, locus YOR080W, strain dia2, stronger effect = lower value 0.0794 | S. cerevisiae deletion strains, locus YOR083W, strain WHI5, stronger effect = lower value 0.0648 | S. cerevisiae deletion strains, locus YOR106W, strain vam3, stronger effect = lower value 0.0647 | S. cerevisiae deletion strains, locus YOR136W, strain idh2, stronger effect = lower value 0.0779 | S. cerevisiae deletion strains, locus YOR144C, strain elg1, stronger effect = lower value 0.0585 | S. cerevisiae deletion strains, locus YOR184W, strain ser1, stronger effect = lower value 0.0845 | S. cerevisiae deletion strains, locus YOR231W, strain MKK1, stronger effect = lower value 0.105 | S. cerevisiae deletion strains, locus YOR265W, strain rbl2, stronger effect = lower value 0.0654 | S. cerevisiae deletion strains, locus YOR270C, strain vph1, stronger effect = lower value 0.0804 | S. cerevisiae deletion strains, locus YOR290C, strain snf2, stronger effect = lower value 0.062 | S. cerevisiae deletion strains, locus YOR316C, strain cot1, stronger effect = lower value 0.0632 | S. cerevisiae deletion strains, locus YPL051W, strain arl3, stronger effect = lower value 0.0645 | S. cerevisiae deletion strains, locus YPL055C, strain LGE1, stronger effect = lower value 0.0675 | S. cerevisiae deletion strains, locus YPL078C, strain atp4, stronger effect = lower value 0.0648 | S. cerevisiae deletion strains, locus YPL106C, strain sse1, stronger effect = lower value 0.0892 | S. cerevisiae deletion strains, locus YPL240C, strain hsp82, stronger effect = lower value 0.0586 | S. cerevisiae deletion strains, locus YPL241C, strain CIN2, stronger effect = lower value 0.0475 | S. cerevisiae deletion strains, locus YPL256C, strain CLN2, stronger effect = lower value 0.126 | S. cerevisiae deletion strains, locus YPR119W, strain clb2, stronger effect = lower value 0.0705 | S. cerevisiae deletion strains, locus YPR141C, strain kar3, stronger effect = lower value 0.0755 | S. cerevisiae deletion strains, locus YPR163C, strain tif3, stronger effect = lower value 0.074 | S. cerevisiae deletion strains, locus YPR167C, strain met16, stronger effect = lower value 0.0659 | S. cerevisiae deletion strains, strain wtn01, stronger effect = lower value 0.0707 | S. cerevisiae strains, strain wild type, stronger effect = lower value 0.0471
